PubChem BioAssay (Tox21)
Values joined by “and” are separate entries in the source; they are usually repeats but may differ in a detail not shown here. Identical values can stand only once. Results filed as inconclusive are left out. Active and inactive are the calls of the source. Unless noted, calls follow the shape of the dose curve; as a rule, active = well fitted curve in the direction sought with a large enough effect in the repeat runs; inconclusive = weak or mixed curves; inactive = no such curve, though single readings can be large; an effect the other way counts as inactive or inconclusive.

What was measured:
[1] = qHTS assay to test for compound auto fluorescence at 535 nm (green) in HEK293 cells (AID 720680)
[2] = qHTS assay to test for compound auto fluorescence at 460 nm (blue) in HEK293 cell free culture (AID 720681)
Procedure, shortened: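 Blue fluorescence (Ex 405/Em 460 nm, triamterene-equivalent) was read immediately after pin transfer of compound or DMSO into medium (DMEM, 10% FBS) without cells.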

[3] = qHTS assay to test for compound auto fluorescence at 535 nm (green) in HEK293 cell free culture (AID 720682)
Procedure, shortened: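 Using fluorescein as calibrant, autofluorescence was quantified at 485/535 nm in cell-free DMEM containing 10% FBS after pintool addition of compound or vehicle.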

[4] = qHTS assay to test for compound auto fluorescence at 590 nm (red) in HEK293 cell free culture (AID 720683)
Procedure, shortened: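 Red-channel autofluorescence of compounds in culture medium (DMEM, 10% FBS), no cells, measured at 540/590 nm. Rose Bengal sodium is the reference fluorophore for equivalence.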

[5] = qHTS assay to test for compound auto fluorescence at 590 nm (red) in HepG2 cell free culture (AID 720684)
Procedure, shortened: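 No cells present: MEM + 10% FBS only. Compound pinned in, red label read (540/590 nm). Activity = fluorescence equivalent to Rose Bengal sodium.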

[6] = qHTS assay to test for compound auto fluorescence at 460 nm (blue) in HepG2 cell free culture (AID 720685)
Procedure, shortened: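 Cell-free plates of MEM plus 10% FBS received 23 nL compound or DMSO vehicle; blue-channel (405/460 nm) intensity scored against triamterene as reference fluorophore.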

[7] = qHTS assay to test for compound auto fluorescence at 535 nm (green) in HepG2 cell free culture (AID 720686)
[8] = qHTS assay to identify small molecule antagonists of the glucocorticoid receptor (GR) signaling pathway - cell viability counter screen (AID 720693); also: nearly all actives have a fitted effect of over 55% in size; also: potency is read from the fitted curve at half-maximal effect
[9] = qHTS assay for identifying genotoxic compounds that show differential cytotoxicity against isogenic chicken DT40 cell lines with known DNA damage response pathways - wild type cell line (AID 743012); also: nearly all actives have a fitted effect of over 60% in size; also: potency is read from the fitted curve at half-maximal effect
Procedure, shortened: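 Viability of DNA repair-proficient chicken DT40 cells was assessed by CellTiter-Glo luminescence following 40 h compound exposure at 37 C/5% CO2.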

[10] = qHTS assay for identifying genotoxic compounds that show differential cytotoxicity against isogenic chicken DT40 cell lines with known DNA damage response pathways - Rad54/Ku70 mutant cell line (AID 743015); also: nearly all actives have a fitted effect of over 60% in size; also: potency is read from the fitted curve at half-maximal effect
[11] = qHTS assay to identify small molecule antagonists of the androgen receptor (AR) signaling pathway - cell viability counter screen (AID 743033; also: nearly all actives have a fitted effect of over 45% in size; also: potency is read from the fitted curve at half-maximal effect)
[12] = qHTS assay to identify small molecule antagonists of the androgen receptor (AR) signaling pathway using the MDA cell line - cell viability counter screen (AID 743041; also: nearly all actives have a fitted effect of over 45% in size; also: potency is read from the fitted curve at half-maximal effect)
Procedure, shortened: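 Using the breast carcinoma line MDA-kb2 AR-luc, test chemicals were co-incubated with R1881 for 16 h; CellTiter-Fluor reagent, added at 15.5 h, provided a fluorescence measure of live cells.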

[13] = molecular target: Glucocorticoid receptor (Homo sapiens) (UniProt P04150); assay: qHTS assay to identify small molecule agonists of the glucocorticoid receptor (GR) signaling pathway (AID 720691; active = well fitted activation curve with a large enough effect in the signal ratio in the repeat runs, not every such curve was filed as active; the % refers to the signal ratio); conditions: GR-bla HeLa, beta-lactamase reporter ratio, 18 h; activation: at 62.4 µM (top of the series)
Sequence of Glucocorticoid receptor (Homo sapiens) (P04150 whole entry, looked up): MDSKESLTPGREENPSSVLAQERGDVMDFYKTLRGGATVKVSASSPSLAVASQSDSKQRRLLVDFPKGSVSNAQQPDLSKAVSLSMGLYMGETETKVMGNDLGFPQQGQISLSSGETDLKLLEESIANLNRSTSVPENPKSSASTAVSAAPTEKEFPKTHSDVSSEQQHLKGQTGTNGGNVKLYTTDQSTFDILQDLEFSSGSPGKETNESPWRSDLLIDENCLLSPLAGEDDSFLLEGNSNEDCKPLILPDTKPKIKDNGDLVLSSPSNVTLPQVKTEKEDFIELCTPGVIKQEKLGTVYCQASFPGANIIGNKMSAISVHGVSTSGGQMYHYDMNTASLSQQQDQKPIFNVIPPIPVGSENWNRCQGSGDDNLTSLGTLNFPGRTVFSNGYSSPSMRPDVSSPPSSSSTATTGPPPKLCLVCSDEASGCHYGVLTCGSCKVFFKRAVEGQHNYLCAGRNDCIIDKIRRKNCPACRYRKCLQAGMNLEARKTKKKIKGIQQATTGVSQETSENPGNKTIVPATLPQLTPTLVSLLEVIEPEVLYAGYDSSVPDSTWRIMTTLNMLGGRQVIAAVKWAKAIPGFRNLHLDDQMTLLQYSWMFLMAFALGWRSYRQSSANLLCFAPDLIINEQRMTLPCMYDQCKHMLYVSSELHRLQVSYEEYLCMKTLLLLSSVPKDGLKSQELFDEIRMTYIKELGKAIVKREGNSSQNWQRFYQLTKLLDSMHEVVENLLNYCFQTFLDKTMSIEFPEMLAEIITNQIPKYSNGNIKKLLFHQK
Procedure, shortened: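 Compounds in DMSO, alongside positive controls, were added to GR-bla HeLa reporter cells and incubated 18 h at 37 C; GRE-driven beta-lactamase was detected by fluorescence after 2 h with FRET substrate at room temperature.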

[14] = qHTS assay for identifying genotoxic compounds that show differential cytotoxicity against isogenic chicken DT40 cell lines with known DNA damage response pathways - Rev3 mutant cell line (AID 743014); also: nearly all actives have a fitted effect of over 55% in size; also: potency is read from the fitted curve at half-maximal effect
[15] = molecular target: Androgen receptor (Homo sapiens) (UniProt P10275); assay: qHTS assay to identify small molecule agonists of the androgen receptor (AR) signaling pathway (AID 743036; active = well fitted activation curve with a large enough effect in the signal ratio in the repeat runs, with a control signal flat, not every such curve was filed as active; the % refers to the signal ratio)
Sequence of Androgen receptor (Homo sapiens) (P10275 whole entry, looked up): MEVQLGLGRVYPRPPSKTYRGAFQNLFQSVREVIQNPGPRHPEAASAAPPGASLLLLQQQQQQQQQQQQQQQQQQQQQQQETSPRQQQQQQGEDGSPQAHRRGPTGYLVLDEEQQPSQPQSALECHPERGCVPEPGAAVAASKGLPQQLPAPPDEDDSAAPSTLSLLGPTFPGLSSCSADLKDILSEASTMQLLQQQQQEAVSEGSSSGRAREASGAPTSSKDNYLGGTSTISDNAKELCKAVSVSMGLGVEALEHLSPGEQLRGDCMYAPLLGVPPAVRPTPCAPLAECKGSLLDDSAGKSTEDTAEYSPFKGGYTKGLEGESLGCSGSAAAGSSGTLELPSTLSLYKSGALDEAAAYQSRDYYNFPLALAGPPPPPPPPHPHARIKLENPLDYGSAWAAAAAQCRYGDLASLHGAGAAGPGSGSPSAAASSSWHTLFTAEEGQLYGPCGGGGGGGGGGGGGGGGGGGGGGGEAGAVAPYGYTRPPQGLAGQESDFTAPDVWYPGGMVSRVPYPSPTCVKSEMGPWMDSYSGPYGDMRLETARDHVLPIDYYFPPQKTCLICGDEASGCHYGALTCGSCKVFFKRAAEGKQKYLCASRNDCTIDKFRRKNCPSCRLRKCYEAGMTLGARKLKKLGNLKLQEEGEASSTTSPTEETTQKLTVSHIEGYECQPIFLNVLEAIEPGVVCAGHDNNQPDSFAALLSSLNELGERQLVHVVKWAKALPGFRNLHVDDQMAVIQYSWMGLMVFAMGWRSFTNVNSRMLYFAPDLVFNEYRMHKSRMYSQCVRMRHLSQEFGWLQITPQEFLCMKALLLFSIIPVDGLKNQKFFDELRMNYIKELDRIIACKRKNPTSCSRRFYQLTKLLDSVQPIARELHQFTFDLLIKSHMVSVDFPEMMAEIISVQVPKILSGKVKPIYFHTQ
Procedure, shortened: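 In this Tox21 qHTS, 2,000 HEK293 AR-bla cells per well were incubated with compounds for 16 h at 37C and 5% CO2. Fluorescence intensity was recorded 2 h after adding LiveBLAzer B/G FRET substrate at room temperature.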

[16] = molecular target: Androgen receptor (Homo sapiens) (UniProt P10275); assay: qHTS assay to identify small molecule agonists of the androgen receptor (AR) signaling pathway using the MDA cell line (AID 743040; also: nearly all actives have a fitted effect of over 20% in size)
Procedure, shortened: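 Stable MMTV-luciferase reporter in MDA-kb2 cells; note the promoter carries GR as well as AR response elements. 16 h compound treatment, 37C, 0% CO2; ONE-Glo luminescence endpoint.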

[17] = molecular target: Androgen receptor (Homo sapiens) (UniProt P10275); assay: qHTS assay to identify small molecule antagonists of the androgen receptor (AR) signaling pathway using the MDA cell line (AID 743042; also: nearly all actives have a fitted effect of over 55% in size; also: potency is read from the fitted curve at half-maximal effect)
Procedure, shortened: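 Antagonist mode: compounds plus R1881 agonist added to MDA-kb2 AR-luc cells, incubated 16 h at 37C. Luciferase reporter luminescence quantified, with multiplexed CellTiter-Fluor readout for cell viability.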

[18] = qHTS assay to test for compound auto fluorescence at 460 nm (blue) in HepG2 cells (AID 720687)
Procedure, shortened: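 Blue-channel autofluorescence (Ex/Em 405/460 nm, triamterene-equivalent) was measured after 1 hr compound exposure at 37 C, 5% CO2. Cells were HepG2, plated overnight at 37 C in MEM plus 10% FBS.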

[19] = molecular target: Glucocorticoid receptor (Homo sapiens) (UniProt P04150); assay: qHTS assay to identify small molecule antagonists of the glucocorticoid receptor (GR) signaling pathway (AID 720692; active = well fitted inhibition curve with a large enough effect in the signal ratio in the repeat runs, not every such curve was filed as active; the % refers to the signal ratio)
Procedure, shortened: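 In a 1536-well cell format, compounds were added 4 h after seeding GR-bla HeLa cells, together with dexamethasone at 5 nM final; reporter activity was measured by FRET-substrate fluorescence following 18 h at 37 C.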

[20] = molecular target: Androgen receptor (Homo sapiens) (UniProt P10275); assay: qHTS assay to identify small molecule antagonists of the androgen receptor (AR) signaling pathway (AID 743035; active = well fitted inhibition curve with a large enough effect in the signal ratio in the repeat runs, not every such curve was filed as active; the % refers to the signal ratio; also: potency is read from the fitted curve at half-maximal effect)
Procedure, shortened: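 Reporter HEK293 cells were exposed to compounds and R1881 overnight (16 h, 37C); beta-lactamase activity was then quantified by FRET fluorescence.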
% is scaled to controls: 0 for no effect and ±100 for the full control effect.

O=C(O)[C@H](O)[C@@H](O)C(=O)O
inactive: outcome [1] | Potency [2] | outcome [3] | outcome [4] | outcome [5] | Potency [6] | Potency [7] | Potency [8] | Potency [9] | Potency [10] | Potency [11] | Potency [12]

CC1=C2C[C@H]3[C@@H](CC=C4C[C@@H](O)CC[C@@]43C)[C@@H]2CC[C@]12O[C@@H]1C[C@H](C)CN[C@H]1[C@H]2C
active: Potency [9] 29.8 µM | Potency [14] 8.41 µM | Potency [10] 29.8 µM
inactive: outcome [1] | Potency [2] | outcome [3] | outcome [4] | outcome [5] | Potency [6] | Potency [7] | Potency [13] | Potency [8] | Potency [11] | outcome [15] | outcome [16] | Potency [12] | Potency [17]

CC(C)N(C(=O)SC/C(Cl)=C/Cl)C(C)C
inactive: outcome [1] | Potency [2] | outcome [3] | outcome [4] | outcome [5] | Potency [6] | Potency [7] | Potency [8] | Potency [9] | Potency [14] | Potency [10] | Potency [11] | Potency [12]

Oc1ccc([C@H]2CNCc3c2ccc(O)c3O)cc1O
inactive: outcome [1] | Potency [2] | outcome [3] | outcome [4] | outcome [5] | Potency [6] | Potency [7] | Potency [18] | Potency [8] | Potency [11] | Potency [12]

Cc1ccn2nc(S(=O)(=O)Nc3c(F)cccc3F)nc2n1
inactive: outcome [1] | Potency [2] | outcome [3] | outcome [4] | outcome [5] | Potency [6] | Potency [7] | Potency [8] | Potency [9] | Potency [10] | Potency [11] | Potency [12]

O.O.O.O.O.O.O=S(=O)([O-])[O-].[Ni+2]
inactive: outcome [1] | Potency [2] | outcome [3] | outcome [4] | outcome [5] | Potency [6] | Potency [7] | Potency [18] | Potency [8] | Potency [11] | Potency [12]

CC1(C)[C@H](/C=C2\CCSC2=O)[C@@H]1C(=O)OCc1coc(Cc2ccccc2)c1
active: Potency [9] 6.86 µM | Potency [10] 10.9 µM
inactive: outcome [1] | Potency [2] | outcome [3] | outcome [4] | outcome [5] | Potency [6] | Potency [7] | Potency [13] | Potency [8] | Potency [11]

O=C(O)CCCCCCNC1c2ccccc2CCc2ccccc21
inactive: outcome [1] | Potency [2] | outcome [3] | outcome [4] | outcome [5] | Potency [6] | Potency [7] | Potency [13] | Potency [19] | Potency [9] | Potency [14] | Potency [10] | Potency [11] | Potency [12]

CCOP(=O)(Sc1ccccc1)Sc1ccccc1
active: Potency [9] 24.3 µM
inactive: outcome [1] | Potency [2] | outcome [3] | outcome [4] | outcome [5] | Potency [6] | Potency [7] | Potency [13] | Potency [19] | Potency [8] | Potency [10] | Potency [11] | Potency [12]

O=S1OCC2C(CO1)C1(Cl)C(Cl)=C(Cl)C2(Cl)C1(Cl)Cl (configuration not stated)
inactive: outcome [1] | Potency [2] | outcome [3] | outcome [4] | outcome [5] | Potency [6] | Potency [7] | Potency [18] | outcome [16]
active: Potency [9] 54.5 µM and 24.3 µM | Potency [10] 48.6 µM and 48.5 µM | Potency [11] 49 µM | Potency [20] 38.9 µM and 48.9 µM

CCOP(=S)(OCC)SC(CCl)N1C(=O)c2ccccc2C1=O (configuration not stated)
inactive: outcome [1] | Potency [2] | outcome [3] | outcome [4] | outcome [5] | Potency [6] | Potency [7] | Potency [8] | outcome [15] | outcome [16] | Potency [12]
active: Potency [9] 48.6 µM | Potency [10] 61.1 µM | Potency [17] 61.1 µM

C#CCC1=C(C)C(OC(=O)C2C(C=C(C)C)C2(C)C)CC1=O (configuration not stated)
inactive: outcome [1] | Potency [2] | outcome [3] | outcome [4] | outcome [5] | Potency [6] | Potency [7] | Potency [12]
active: Potency [9] 19.2 µM | Potency [10] 30.4 µM

ClC1=C(Cl)[C@]2(Cl)[C@H]3[C@H]([C@@H]4C=C[C@H]3C4)[C@@]1(Cl)C2(Cl)Cl
inactive: outcome [1] | Potency [2] | outcome [3] | outcome [4] | outcome [5] | Potency [6] | Potency [7] | Potency [18] | Potency [9] | Potency [14] | Potency [10] | Potency [11] | Potency [12]

CCOC(=O)Cc1ccccc1
inactive: outcome [1] | Potency [2] | outcome [3] | outcome [4] | outcome [5] | Potency [6] | Potency [18] | Potency [13] | Potency [19] | Potency [8] | Potency [9] | Potency [14] | Potency [10] | Potency [11] | Potency [20] | outcome [15] | outcome [16] | Potency [12] | Potency [17]

CCC[CH2][Sn]([CH2]CCC)([CH2]CCC)[O][Sn]([CH2]CCC)([CH2]CCC)[CH2]CCC
inactive: fluorescence, % of fluorescein [1] 0.0128% [at 3.72 µM] | fluorescence, % of fluorescent control [2] -0.0236% [at 3.72 µM] | activity change [3] 0.0175% [at 3.72 µM] | fluorescence, % of fluorescent control [4] 0.113% [at 3.72 µM] | fluorescence, % of Rose Bengal [5] 0.0071% [at 3.72 µM] | fluorescence, % of fluorescent control [6] -0.0005% [at 3.72 µM] | fluorescence, % of fluorescent control [18] 0.0007% [at 3.72 µM] | activity change [16] -9.89% [at 8.47 µM]
active: Potency [8] 1.35 µM | Potency [9] 0.336 µM | Potency [14] 0.3 µM | Potency [10] 0.267 µM | Potency [11] 0.603 µM | Potency [20] 427 nM | Potency [12] 1.5 µM | Potency [17] 0.844 µM

CC(O)C(=O)[O][Hg][c]1ccccc1 (configuration not stated)
active: Potency [8] 0.549 µM | Potency [9] 0.273 µM | Potency [10] 0.154 µM | Potency [11] 2.45 µM
inactive: outcome [1] | Potency [2] | outcome [3] | outcome [4] | outcome [5] | Potency [6] | Potency [18]
